# Results taken from PubChem BioAssay AID602156 (GNF / Scripps Winzeler lab, 2011).
# About 280 (4.9%) of roughly 5,700 compounds were called active. No rule for the calls is given here. The list is a sample of the results.
# Experiment: exo-erythrocytic parasite development inhibition – imaging, Malaria Box, P. yoelii, HepG2-A16-CD81EGFP, dose response (AID 602156)
# Settings: P. yoelii liver stage in HepG2-A16-CD81EGFP
row,SMILES,outcome
1,Oc1ccc(-c2nc3ccccc3s2)cc1CN1CCCCC1,inactive
2,O=C1CSC(=S)N1c1cccc(Cl)c1,inactive
3,CC[C@@H]1CCC[C@H](C)CC[C@@H](O[C@@H]2O[C@@H](C)[C@@H](O)[C@@H](N)[C@H]2O)[C@H](CC)CCCNC1=O,inactive
4,CN(CCCNc1nc2ccccc2c2nc(-c3cccnc3)nn12)Cc1ccccc1,inactive
5,O=C(Cc1ccccc1)NCc1ccc(Nc2c(-c3cccnc3)nc3ccccn23)cc1,inactive
6,CCCCCCCSc1c(O)c2ccc(Cl)cc2[nH]c1=O,inactive
7,COc1ccc(Nc2ncnc3[nH]c(-c4cccc([N+](=O)[O-])c4)cc23)cc1,inactive
8,C1CCC(CN2CCc3nc(N4CCCCC4)sc3C2)CC1,inactive
9,CC(=O)N(C1=C(N(C)C)C(=O)c2ccccc2C1=O)c1cccc(O)c1,inactive
10,Oc1ccc(Br)cc1C=NNc1nc2ccccc2[nH]1,inactive
11,CCCOC(=O)C1=C(C)NC2=C(C(=O)CC(c3ccc(OC)c(OC)c3)C2)C1c1ccccc1C (stereo not drawn),inactive
12,CN(C=Cc1sc2ccc3ccccc3c2[n+]1C)c1ccccc1,inactive
13,Oc1ccc(-c2cncnc2)cc1CNC1CCN(Cc2ccccc2)CC1,inactive
14,CC(C)CN(CC(=O)N1CCC(Nc2nsc3ccccc23)C1)S(C)(=O)=O (stereo not drawn),inactive
15,COc1ccc2[nH]c(-c3ccccc3)cc(=O)c2c1,inactive
16,COc1ccc(Nc2nc(Nc3ccc(OC)cc3)c3ccccc3n2)cc1,inactive
17,CC(=O)Nc1ccc(C2NC(=O)NC3=Nc4ccccc4SC(c4ccccc4)=C32)cc1 (stereo not drawn),inactive
18,Cc1cccc(CSc2nnc(C(Cc3ccccc3)NC(=O)C3CCCCC3)n2-c2ccc(Cl)cc2Cl)c1 (stereo not drawn),inactive
19,Cc1cc(Nc2ccc(C)c(F)c2)n2nc(C)nc2n1,inactive

row,SMILES,outcome
1,CCN1CCN(c2nc3ccccn3c(=O)c2C=C2SC(=S)N(C(C)C)C2=O)CC1,inactive
2,CCOc1ccccc1C=NNc1nc(Nc2ccccc2)nc(Nc2ccccc2)n1,inactive
3,Cc1cc(C)nc(NNc2c([N+](=O)[O-])cccc2[N+](=O)[O-])n1,inactive
4,O=c1c(NCc2ccco2)nc2cc(Cl)ccc2n1CCNc1ncc(C(F)(F)F)cc1Cl,inactive
5,Cn1c(=O)n(C)c2cc(NC(=O)CCl)ccc21,inactive
6,Oc1ccccc1-c1nc2ncccn2c1Nc1cccc(C(F)(F)F)c1,inactive
7,Cc1cc2cc3c(cc2c(C)n1)c1ccccc1n3C,inactive
8,Cc1ccc(N=C2NC(=O)C(=Cc3ccc(N(C)C)cc3)S2)cc1,inactive
9,c1ccc(CN2CCC(NCc3c[nH]c4ccccc34)CC2)cc1,inactive
10,Cc1ccccc1S(=O)Cc1ccc(C(=O)N2CCN(c3ccccn3)CC2)o1 (stereo not drawn),inactive
11,CCN1C(=Cc2ccc3cc(C)ccc3[n+]2C)C=Cc2cc(C)ccc21,inactive
12,O=C(NCc1ccccc1)c1cnc(NCCCn2ccnc2)nc1NCCc1ccccc1,inactive
13,N#Cc1ccccc1Cn1nc(-c2cccnc2)oc1=O,inactive
14,Clc1ccc(-c2c[n+](Cc3ccc(Cl)c(Cl)c3)c3n2CCC3)cc1,inactive
15,c1ccc(Cn2c(N=Nc3c(Nc4ccccc4)ccc4ccccc34)nc3ccccc32)cc1,inactive
16,COC(=O)c1c(-c2c(F)cccc2Cl)noc1/C=C/Nc1ccccc1,inactive
17,CCCN(CCC)C(=O)Cn1ccc(=N)c2ccccc21,inactive
18,O=C1N(Cc2cc3ccccc3s2)CC2CN(Cc3ccccc3)CCN12 (stereo not drawn),inactive
19,O=C1N(Cc2cc3ccccc3s2)CC2CN(Cc3ccoc3)CCN12 (stereo not drawn),inactive
